Among the data in PubChem BioAssay AID431 (Sanford-Burnham Center for Chemical Genomics, 2006) are cytotoxicity values, retold here.

Among all 63,000 compounds or so, about 1,100 (1.7%) were called active. The sample holds actives, similar compounds and a random draw of the others, so the mix is not that of the screen. Results with a measured potency or affinity are listed apart. Values without a mark were called inactive.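 How the source made its calls: active means compounds whose percent cytotoxicity in the single-dose primary screen, scaled between solvent and toxic-drug controls, exceeds 50; inactive means the rest.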

The test is described as follows: viability loss of HPDE-C7K cells – cell-based, fluorescence, HTS, primary screen (AID 431).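 Further: 0% = DMSO solvent wells and 100% = doxorubicin-treated wells.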 The note with it: HPDE-C7K KRASV12 cells, Alamar Blue viability, 48 h; at 10 µM; stronger effect = higher value. In general terms: Alamar Blue is a resazurin reagent that responds to reducing activity.
Consider `Clc1ccc(-c2nnc3sc(Cc4cccs4)nn23)c(Cl)c1`, for which the cytotoxicity is -3.4%.

For `O=C(c1ccc(Cn2cc(Cl)cn2)cc1)N1CCN(c2ccccc2)CC1`, the cytotoxicity was 4.2%.

`c1ccc2c3c([nH]c2c1)-c1[nH]ncc1CC3`: the cytotoxicity was 50.2% (active).

In the case of `CCc1nc(SCC(=O)c2ccc(C)c(C)c2)n[nH]1`, the cytotoxicity is -2.5%.

`Cc1nnc(Sc2nc(Sc3nnc(C)s3)nc(N3CCN(C)CC3)n2)s1`: the cytotoxicity is 102% (active).

`Cc1cc(C)n(S(=O)(=O)c2cccc(Cl)c2Cl)n1`: the cytotoxicity is -9.2%.

`COCCCNC(=O)CCn1c(=O)c2ccccc2n(CC(=O)Nc2ccccc2C)c1=O`: the cytotoxicity was 1.7%.

Turning to `COc1cc(S(=O)(=O)N2CCCC3(CCCCC3)C2)ccc1-n1cnnn1`, the cytotoxicity was 76% (active).

Consider `O=C(Nc1nc(-c2ccco2)cs1)c1ccccc1`, for which the cytotoxicity is 20.8%.

For the molecule `C=CC(=C)CC(NC)c1ccccc1` (configuration not stated), the cytotoxicity is 8.2%.

With `C=C(c1ccc(O)cc1)c1ccc(O)cc1`, the cytotoxicity is 12.5%.

Turning to `O=C(CCNC(=O)Cn1ccc2ccccc2c1=O)NCCCN1CCN(c2ccccc2F)CC1`, the cytotoxicity is -16.9%.

As to `CC1CCCN(S(=O)(=O)c2cccc(-c3cn4cccnc4n3)c2)C1` (configuration not stated), the cytotoxicity is -3%.

On to `CCNc1nc(SCC(=O)OC)nc(N2CCOCC2)n1`, for which the cytotoxicity was -13.2%.

Consider `CCn1c2ccccc2c2nnc(SCC(=O)NC(CC(C)C)C(=O)OC)nc21` (configuration not stated), for which the cytotoxicity is 2.3%.

For the molecule `c1ccc2c(c1)C(=NCC1CCCO1)NC2=NCC1CCCO1` (configuration not stated), the cytotoxicity was 8.3%.

Consider `O=C1CCCc2sc3c(c2N1)CCCCC3`, for which the cytotoxicity is 6.3%.

With `CCN1CCN(c2ncnc3c2cnn3-c2ccc(C)cc2C)CC1`, the cytotoxicity is 11.6%.

In the case of `Cc1cccc(C2CC(c3ccccc3)Nc3ncnn32)c1` (configuration not stated), the cytotoxicity was 0%.

Take `FC(F)(F)c1ccc(N2CCN(c3ncnc4c3nnn4Cc3ccccc3)CC2)nc1`: the cytotoxicity was 55.5% (active).

`CC(C)(C)c1ccc(-c2nc(C#N)c(NCc3ccncc3)o2)cc1`: the cytotoxicity is 60.5% (active).

Consider `O=C(COc1ccccc1)N(Cc1ccco1)c1ccc(O)cc1`, for which the cytotoxicity is -5.3%.

With `Cc1ccccc1C(=O)N1CCN(c2ccc(NC(=O)c3ccco3)cc2Cl)CC1`, the cytotoxicity is 14.5%.

Regarding `Cc1cccc(OCC(O)Cn2c(NCc3cccnc3)nc3c2c(=O)[nH]c(=O)n3C)c1` (configuration not stated), the cytotoxicity was -23.4%.

As to `CCOC(=O)C(CCSC)NC(=O)CN` (configuration not stated), the cytotoxicity is -9.8%.

Take `COc1ccc(-c2nnc(Nc3nc4c(OC)cccc4s3)o2)cc1`: the cytotoxicity is 59.3% (active).

Take `CC(Oc1ccc(Cl)cc1Cl)c1nc(-c2ccccn2)no1` (configuration not stated): the cytotoxicity is 23.6%.

In the case of `Cc1nnc(NC(=O)C2CCN(c3cnccn3)CC2)s1`, the cytotoxicity is -12.6%.

Regarding `CC(C)(C)C(=O)/C=C(N)/C=C/c1ccccc1`, the cytotoxicity was -7%.

As for `O=C(NCCCN1CCOCC1)c1ccc(CS(=O)(=O)c2cccc(C(F)(F)F)c2)o1`, the cytotoxicity was -4.8%.

Turning to `CCCCNC(=O)c1sc(=S)n2c1[nH]c(=O)c1ccccc12`, the cytotoxicity is 62.6% (active).

As to `Cc1ccc(S(=O)(=O)C(C#N)c2nc3ccccc3nc2N2CCC(C)CC2)cc1` (configuration not stated), the cytotoxicity is 30.1%.

With `COc1ccc(-c2noc(C3CCCN(C(=O)c4cccs4)C3)n2)cc1` (configuration not stated), the cytotoxicity was -10.3%.

As to `OC(Cn1cncn1)c1ccc(Cl)cc1Cl` (configuration not stated), the cytotoxicity was 1.1%.

In the case of `O=c1c2ccccc2[nH]c(=S)n1CCN1CCN(Cc2ccccc2)CC1`, the cytotoxicity was 0.6%.

Regarding `CCOC(=O)c1ccc(Oc2nc(SC)nc(N(C)C)n2)cc1`, the cytotoxicity is -21.1%.

For the molecule `Cn1c(NCCCN2CCOCC2)nc2c1c(=O)n(Cc1ccc(Cl)cc1)c(=O)n2C`, the cytotoxicity is 28.8%.

Consider `COc1ccc(C(=O)CSc2nnc(-c3ccoc3C)n2CC2CCCO2)cc1` (configuration not stated), for which the cytotoxicity is -33%.

With `CCOc1cc2c(C#N)c(N3CCOCC3)nc(N)c2c(N)n1`, the cytotoxicity was 22.5%.

`Cc1ccc(C2CC(=O)Nc3cc4c(cc32)OCCO4)s1` (configuration not stated): the cytotoxicity was 7.5%.

Consider `CCC1CCCCN1C(=O)CSc1nc(N)c(NC(=O)c2ccco2)c(=O)[nH]1` (configuration not stated), for which the cytotoxicity is -21.6%.

As to `CCOC(=O)c1c(C)[nH]c(C(=O)CSc2nnnn2-c2ccccc2)c1C`, the cytotoxicity was -2.7%.

`COc1ccc(OC)c(NC(=O)CC(NCCC2=CCCCC2)C(=O)O)c1` (configuration not stated): the cytotoxicity was -16.9%.

Take `C=CCNc1nc(-c2cccc(OC)c2O)nc2ccccc12`: the cytotoxicity was -8.3%.

On to `COc1cccc(C(=O)N(Cc2cc3cc(C)ccc3[nH]c2=O)CC2CCCO2)c1` (configuration not stated), for which the cytotoxicity was -14.2%.

For the molecule `CCn1c(SCC(=O)Nc2nc(-c3ccc(C)cc3)cs2)nnc1-c1ccccc1O`, the cytotoxicity is 46.4%.

On to `Fc1ccc2[nH]c3c(N4CCN(Cc5ccc6c(c5)OCO6)CC4)ncnc3c2c1`, for which the cytotoxicity is 95.1% (active).

With `CC(=O)N1CCN(c2ccc(Nc3nc(C)nc4c3oc3ccccc34)cc2)CC1`, the cytotoxicity is -3.4%.

Consider `Cc1ccc(CNc2ccc3c(c2)OCO3)cc1`, for which the cytotoxicity was 28.9%.

Turning to `CCOc1cc(C2C(C#N)=C(N)OC3CCCC(=O)C32)ccc1OCCN1CCOCC1` (configuration not stated), the cytotoxicity was -27%.

For the molecule `Nc1ccc2c(c1)-c1ccccc1S(=O)(=O)N2`, the cytotoxicity was 16.8%.

As to `COc1ccc2c(c1)Cc1sc(NC(=O)c3cccs3)nc1-2`, the cytotoxicity is -6.8%.

As to `c1nc(NCCN2CCOCC2)c2sc3nc(N4CCOCC4)c4c(c3c2n1)CCC4`, the cytotoxicity was 18.4%.

As for `O=C1NC2(CCCCC2)N=C1c1ccccc1`, the cytotoxicity was 0.3%.

With `Cc1ccc(C)c(S(=O)(=O)C(C#N)c2nc3ccccc3nc2N2CCCC2)c1` (configuration not stated), the cytotoxicity was 14.7%.

For the molecule `COc1cc(NS(=O)(=O)c2ccc(C)cc2C)cc(OC)c1OC`, the cytotoxicity is 30.3%.

For the molecule `N#Cc1c(NC(=O)CSc2nnnn2C2CCCC2)sc2c1CCCC2`, the cytotoxicity was 50.4% (active).

On to `Cc1noc(C)c1CSc1nnc(-c2ccncc2)n1-c1cccc(Cl)c1C`, for which the cytotoxicity was -13.5%.

Regarding `Cc1cc(C)c(NC2=NCC(=O)N2C2CCCCC2)c(C)c1`, the cytotoxicity was -9.5%.

On to `CC(O)CCc1nc2ccc(C(=O)O)cc2[nH]1` (configuration not stated), for which the cytotoxicity is -5.2%.

For `CC(C)OCCCNC(=O)CN1C(=O)CC(C)(C)S(=O)(=O)c2ccccc21`, the cytotoxicity was 3.7%.

Consider `O=C(/C=C/c1ccccc1)c1ccccc1`, for which the cytotoxicity was 56.5% (active).

Take `O=C(NCc1ccco1)c1cnc2n(c1=O)CCS2`: the cytotoxicity is 8.6%.

Turning to `CCOC(=O)c1ccc(NC(=O)CCc2nc(-c3ccccc3Cl)no2)cc1`, the cytotoxicity was 76.1% (active).

In the case of `COC(=O)C1C(=O)C2=C(CC1C)NC(=O)CC2c1ccc(O)c(OC)c1` (configuration not stated), the cytotoxicity is -9.5%.

Consider `Cc1c(N(C)C(=O)c2ccco2)c(=O)n(-c2ccccc2)n1C`, for which the cytotoxicity was 8.3%.

With `O=C(Cc1cccs1)NCc1ccco1`, the cytotoxicity was 6.7%.

Regarding `O=C(CSc1nnc(-c2ccccn2)n1Cc1ccccc1)NC1CCCC1`, the cytotoxicity is -15.2%.

As for `CCn1c2ccccc2c2cc(C3C(C#N)=C(N)OC4=C3C(=O)CC(C)(C)C4)ccc21` (configuration not stated), the cytotoxicity was -10.7%.

With `C=CCOC(=O)CCC(=O)Nc1cc(OC)nc(OC)n1`, the cytotoxicity was 51.4% (active).

With `OC(CCN1CCCCC1)(c1ccccc1)C1CCCCC1` (configuration not stated), the cytotoxicity is 14.3%.

Consider `COc1cc(C2Nc3cccc4cccc(c34)N2)cc(OC)c1O`, for which the cytotoxicity was 41.5%.

In the case of `CCCCCCc1cc2cc(-c3nnc(-c4ccccc4O)o3)c(=O)oc2cc1O`, the cytotoxicity is 55.8% (active).

As for `O=C(NCc1ccco1)c1ccc2c(c1)C(=O)c1ccccc1-2`, the cytotoxicity is 5.3%.

Turning to `Fc1ccc(Br)cc1C1C=C(c2cccnc2)Nc2ncnn21` (configuration not stated), the cytotoxicity is 10.9%.

Consider `CCN(CC)c1ccc(C(=O)Nc2cccc(F)c2)cc1`, for which the cytotoxicity is 57.4% (active).

On to `CCOC(=O)C1=C(N)n2c(s/c(=C\c3cccnc3)c2=O)=C(C(=O)OCC)C1c1cccnc1` (configuration not stated), for which the cytotoxicity is -18.8%.

In the case of `CC(=O)c1ccc(C(=O)Nc2ccc(N3CCOCC3)cc2)cc1`, the cytotoxicity was -18.3%.

For the molecule `CSCSC1=C(C#N)C(c2ccccc2Cl)C(C(C)=O)=C(C)N1` (configuration not stated), the cytotoxicity was 23.4%.

In the case of `Cc1cc2cc(CN(Cc3ccc4c(c3)OCO4)C(=O)c3ccco3)c(=O)[nH]c2cc1C`, the cytotoxicity is 22.5%.

Take `COc1ccc(Nc2nc3ccccc3nc2C)cc1`: the cytotoxicity is 20%.

As to `Cc1cc2n(n1)C(c1ccccc1)Nc1ccccc1-2` (configuration not stated), the cytotoxicity was 15.3%.

As to `Cc1cccc(OCC(=O)OCC(=O)c2c(N)n(C)c(=O)n(C)c2=O)c1`, the cytotoxicity is 3%.

Regarding `Cc1ccc(S(=O)(=O)NC(=NCC(=O)O)c2ccccc2)cc1`, the cytotoxicity was 5.9%.

For `COc1ccc(NC(=O)CSC2=C(C#N)C(c3ccco3)C3=C(CCCC3=O)N2)c(OC)c1` (configuration not stated), the cytotoxicity was -2.7%.

Turning to `Cc1c(NC(=O)c2ccccc2N)cccc1C(=O)O`, the cytotoxicity was 6.3%.

For `CC1=C(C(=O)Nc2cccc(C)n2)C(c2ccc3c(c2)OCO3)C2=C(CC(c3ccco3)CC2=O)N1` (configuration not stated), the cytotoxicity is 7.4%.

For `O=C(c1c(O)c2ccccc2oc1=O)C1CCC1`, the cytotoxicity is 6.1%.

`COC(=O)CN(c1cc(C(F)(F)F)ccc1Cl)S(C)(=O)=O`: the cytotoxicity is -0.9%.

As for `CCCCCOc1ccc(C(=O)NC(C(=O)O)C(C)C)cc1` (configuration not stated), the cytotoxicity was 6.5%.

`Cn1c(C(=O)OCC(=O)NCc2cccs2)cc2sccc21`: the cytotoxicity is -3.4%.

For the molecule `CC(C)OC(=O)CCC1(C(=O)O)CCC(=O)NC1` (configuration not stated), the cytotoxicity was -7.1%.

Take `Cc1cc(C(=O)Nc2sc3c(c2C#N)CCC3)no1`: the cytotoxicity was 36.4%.

With `COC(=O)c1ccccc1S(=O)(=O)N(Cc1ccco1)Cc1cc2cc(OC)ccc2[nH]c1=O`, the cytotoxicity was -1.7%.

As to `O=C(COc1ccccc1)Nc1ccccc1N1CCCCC1`, the cytotoxicity is -5.3%.

Take `COc1ccc(NC(=O)CSc2nnc(-c3ccccc3)n2Cc2ccco2)c(OC)c1`: the cytotoxicity was -5.5%.

Turning to `Cc1cccc(-c2nnc(NC(=O)c3ccc(Cl)cc3)o2)c1`, the cytotoxicity is 87.9% (active).
